Some test systems named below: T-47D breast; BT-549 breast; MDA-MB-435 melanoma; SW-620 colon; MCF7 breast; HCT-116 colon; HCC-2998 colon; KM12 colon.
Common to all, as to assay: NCI-60 one-dose screen, 48 h (100 = growth as untreated, 0 = no growth, -100 = all killed)
Settings in all cases: 10 µM unless noted

Each structure is given as a SMILES string. The panel holds about 83,000 compounds, 20% with a hit somewhere; the sample as a whole holds those more often.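 Plates (96-well) were seeded with cells, treated with compound at one concentration, and incubated for 48 hours before percent growth was determined.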 A number with no mark means an inactive call. The source made the active and inactive calls. How the source made its calls: active means growth percent below 10; inactive means the rest.

`CCOC(=O)c1c(C)nc2ccccc2c1/C=C/c1cccs1`: the growth in the experiment on T-47D breast was 17.4%; with BT-549 breast, 77.4%; with MDA-MB-435 melanoma, 88.7%; with SW-620 colon, 91.9%; in the experiment with MCF7 breast, 39.5%; in the experiment with HCT-116 colon, 61.3%. For the same molecule, the values for the growth in the experiment with HCC-2998 colon and with KM12 colon were 79.4% and 77.8%, respectively.
In the case of `CN1CCN(CCOc2ccc(-c3cnc4c(-c5ccc(F)cc5)cnn4c3)cc2)CC1`, the growth in the experiment with T-47D breast was 52.7%; in the experiment on BT-549 breast, 82.8%; in the experiment with MDA-MB-435 melanoma, -34.3% (active); with SW-620 colon, -86.9% (active); in the experiment with MCF7 breast, 41%; in the experiment on HCT-116 colon it was 14.5%. Also, the growth is 71.6% in the experiment on HCC-2998 colon and 9.72% (active) in the experiment on KM12 colon.
Turning to `COc1ccc(C(=O)/C=C/c2ccc(Cl)cc2)cc1S(=O)(=O)Nc1c(N)nc(SC)[nH]c1=O`, the growth in the experiment with T-47D breast is 62.5%; in the experiment on BT-549 breast it was 60.5%; with MDA-MB-435 melanoma, 80%; in the experiment with SW-620 colon, 7.52% (active); in the experiment with MCF7 breast, 18.8%; in the experiment on HCT-116 colon, 11.4%. For the same molecule, the growth in the experiment on HCC-2998 colon was 90.8%; in the experiment on KM12 colon, 12.8%.
Take `COc1ccc(-c2ccc(-c3ccc(C(=N)N)nc3)s2)cc1Cl`: the growth was -28.6% (active) in the experiment on T-47D breast; 77.9% with BT-549 breast; -90.3% (active) in the experiment with MDA-MB-435 melanoma; -79.8% (active) in the experiment with SW-620 colon; -70% (active) in the experiment on MCF7 breast; -65.5% (active) in the experiment with HCT-116 colon. For the same molecule, the growth with HCC-2998 colon was -43.8% (active); in the experiment on KM12 colon, -86% (active).
For `CS(=O)(=O)c1ccc(NC(=O)c2ccccc2)nc1`, the growth with T-47D breast is 98.9%; in the experiment with BT-549 breast, 105%; in the experiment on MDA-MB-435 melanoma, 111%; with SW-620 colon, 100%; with MCF7 breast, 101%; in the experiment on HCT-116 colon it was 95.3%. Besides, the growth in the experiment on HCC-2998 colon and with KM12 colon was 107% throughout.
On to `CC1=C(C(=O)Nc2nc(-c3ccc(Cl)cc3)cs2)[C@H](c2ccc(O)cc2)NC(=O)N1`, for which the growth in the experiment on T-47D breast is 70.5%; in the experiment with BT-549 breast it was 90.4%; in the experiment with MDA-MB-435 melanoma, 101%; in the experiment with SW-620 colon, 102%; in the experiment on MCF7 breast it was 101%; with HCT-116 colon, 95.4%. Further, the growth was 108% in the experiment with HCC-2998 colon and 96.9% in the experiment with KM12 colon.
For the molecule `c1ccc2c(c1)CCCc1nnc3nc4ccccc4n3c1-2`, the growth in the experiment on T-47D breast is 31.7%; with BT-549 breast, 62.9%; in the experiment on MDA-MB-435 melanoma, 61.9%; in the experiment with SW-620 colon, 53.7%; in the experiment on MCF7 breast, 45.6%; with HCT-116 colon it was 17%. Besides, the growth was 42.4% in the experiment on HCC-2998 colon and 55.8% in the experiment with KM12 colon.
As for `CCNc1nc(O)c(/C=C2\C=Nc3ncccc32)s1`, the growth is -9.7% (active) with T-47D breast; -50.4% (active) with BT-549 breast; -0.802% (active) in the experiment on MDA-MB-435 melanoma; 6.52% (active) in the experiment with SW-620 colon; 3.97% (active) with MCF7 breast; 3.99% (active) in the experiment with HCT-116 colon. Besides, the results for the growth in the experiment with HCC-2998 colon and in the experiment with KM12 colon were 10.2% and 6.24% (active), respectively.
Regarding `O=C(Nc1ccc(Br)cc1)C1=NCCCCN1`, the growth with T-47D breast was 71.3%; in the experiment on BT-549 breast, 87.5%; in the experiment with MDA-MB-435 melanoma, 75.3%; in the experiment with SW-620 colon it was 67.3%; in the experiment with MCF7 breast, 81%; in the experiment on HCT-116 colon, 80.2%. Also, the growth in the experiment on HCC-2998 colon is 106%; in the experiment on KM12 colon, 75.6%.
Regarding `Cc1ccc(/C=C/C(=O)c2ccc(-n3cc(CN4CCN(c5cc6c(cc5F)c(=O)c(C(=O)O)cn6C5CC5)CC4)nn3)cc2)cc1`, the growth is 86.7% in the experiment on T-47D breast; 73.7% in the experiment with BT-549 breast; 77.4% in the experiment on MDA-MB-435 melanoma; 98.4% with SW-620 colon; 59.2% in the experiment with MCF7 breast; 8.04% (active) in the experiment on HCT-116 colon. The values for the growth with HCC-2998 colon and in the experiment with KM12 colon were 92.4% and 84.1%, respectively.
On to `COc1ccc(CCN2C(=O)/C(=C/c3ccc(C4Oc5ccccc5C5CC(c6ccccc6)=NN54)cc3)SC2=S)cc1` (stereo not given), for which the growth in the experiment with T-47D breast was 103%; in the experiment on BT-549 breast it was 101%; in the experiment with MDA-MB-435 melanoma, 104%; with SW-620 colon, 100%; with MCF7 breast, 97.3%; with HCT-116 colon it was 104%. The growth was 104% in the experiment on HCC-2998 colon and 106% with KM12 colon.
`CCOC(=O)C(=CNc1cnc(Nc2ccc(N3CCOCC3)cc2)nc1Oc1ccc(OC)cc1)C(=O)OCC`: the growth in the experiment with T-47D breast is 84.7%; in the experiment on BT-549 breast it was 77.3%; with MDA-MB-435 melanoma it was 61.7%; in the experiment on SW-620 colon, 46.8%; with MCF7 breast, 61.3%; in the experiment with HCT-116 colon, 11.4%. In addition, the growth was 91.7% in the experiment on HCC-2998 colon and 76.8% in the experiment with KM12 colon.
`NS(=O)(=O)c1ccc(NC(=O)/C(=C\c2ccc(Cl)cc2Cl)NC(=O)c2ccccc2)cc1`: the growth in the experiment with T-47D breast is 87.5%; with BT-549 breast, 89.1%; with MDA-MB-435 melanoma, 97.7%; with SW-620 colon, 104%; in the experiment on MCF7 breast it was 90.1%; in the experiment with HCT-116 colon, 97.3%. Further, the values for the growth with HCC-2998 colon and with KM12 colon were 103% and 102%, respectively.
With `O=[N+]([O-])c1ccc(-c2cn3nc(-c4c[nH]c5ccccc45)sc3n2)cc1`, the growth in the experiment with T-47D breast is 64.8%; in the experiment on BT-549 breast, 99.5%; with MDA-MB-435 melanoma it was 107%; with SW-620 colon, 99.9%; in the experiment on MCF7 breast, 79.5%; with HCT-116 colon, 90.8%. For the same molecule, the growth is 86.1% with HCC-2998 colon and 83.2% with KM12 colon.
In the case of `CO[C@H]1CC(=O)n2c3ccccc3c3c4c(c5c6ccccc6n1c5c32)C(=O)NC4=O`, the growth with T-47D breast is 11.1%; with BT-549 breast it was 68.6%; in the experiment on MDA-MB-435 melanoma, 48.5%; in the experiment on SW-620 colon, 32.8%; in the experiment with MCF7 breast it was 20.1%; with HCT-116 colon it was 55.6%. Besides, the growth in the experiment with HCC-2998 colon is 93.7%; in the experiment on KM12 colon, 29.9%.

(Values after PubChem BioAssay (NCI).)
